Screening results (PubChem)
An excerpt weighted towards active compounds, which were near 21% of everything screened.
IL1B secr inh = qHTS for Inhibitors of Inflammasome Signaling: IL-1-beta AlphaLISA Primary Screen. activity change, % at 57.5 µM. 360,000 compounds, 4.7% hits. THP-1 LPS/ATP IL-1B secretion, AlphaLISA, 16 h; active compounds read low; in the data active = activity change below about -50%; inconclusive = mostly about -30% to -49%
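Secreted IL-1B measured by AlphaLISA bead assay after 16 h compound exposure of THP-1 cells; compounds (final up to 57.5 uM) added 1 h before LPS (250 ng/mL) and ATP (1.25 mM) stimulation; lower signal means less secretion.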
VP16 counter = VP16 counterscreen qHTS for inhibitors of ROR gamma transcriptional activity; Drosophila S2 Gal4-VP16 UAS-luciferase, luminescence, 20 h; Potency, µM (titrated, usually from 53.6 µM), most hits filed as inhibitors; 310,000 compounds, 3.5% hits;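 also: Gal4-VP16 expression switched on by copper sulfate through the metallothionein promoter; nearly all actives have a fitted effect of over 50% in size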
ELG1 repair inh = qHTS screen for small molecules that inhibit ELG1-dependent DNA repair in human embryonic kidney (HEK293T) cells expressing luciferase-tagged ELG1. HEK293T ELG1-luciferase reporter, luminescence, 16 h; DNA damage induced by 5-fluorouridine. Potency, µM (doses to about 46.1 µM), hits mostly inhibitors. 330,000 compounds, 2.3% hits. AID 504467, 2011; also: nearly all actives have a fitted effect of over 55% in size
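Overnight (16 hr) co-exposure of 2,000 cells/well to 5-fluorouridine and compound at 37 °C preceded detection. Luciferase was quantified via ONE-Glo luminescence; loss of signal denotes inhibition.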
TDP1 cell noCPT = qHTS for Inhibitors of human tyrosyl-DNA phosphodiesterase 1 (TDP1): qHTS in cells in absence of CPT | DT40 Tdp1-/- hTDP1 cells, no CPT, ATP luminescence, 48 h | Potency, µM (highest dose often 46.2 µM), hits mostly inhibitors | 420,000 compounds, 15% hits | AID 686978, 2013; also: nearly all actives have a fitted effect of over 55% in size
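DT40 Tdp1-/-;hTDP1 cells, no CPT (DMSO vehicle only), 400 cells/well; compounds pin-transferred; ≥48 hr, 37 °C; CellTiter-Glo 30 min RT dark, luminescence read.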
DT40 TDP1 CPT = qHTS for Inhibitors of human tyrosyl-DNA phosphodiesterase 1 (TDP1): qHTS in cells in presence of CPT. chicken DT40 Tdp1-/-;hTDP1 cells + 20 nM CPT, ATP luminescence, 48 h. Potency, µM (series often up to 46.2 µM), usual class: inhibitors. 420,000 compounds, 12% hits; also: nearly all actives have a fitted effect of over 55% in size
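Chicken DT40 Tdp1-/- cells stably complemented with human TDP1 were seeded at 400 cells/well in medium containing 20 nM camptothecin, exposed to pin-transferred compounds, and grown at 37 °C for at least 48 hr. Viability was read as ATP luminescence.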
RORg inh = qHTS for inhibitors of ROR gamma transcriptional activity. Nuclear receptor ROR-gamma (Mus musculus), P51450. 310,000 compounds, 5.4% hits. Potency, µM (series often up to 53.6 µM), hits mostly inhibitors. Drosophila S2 Gal4-RORgamma UAS-luciferase reporter, 20 h; also: nearly all actives have a fitted effect of over 60% in size
Target sequence (P51450 whole entry, looked up, the tested form may be a part): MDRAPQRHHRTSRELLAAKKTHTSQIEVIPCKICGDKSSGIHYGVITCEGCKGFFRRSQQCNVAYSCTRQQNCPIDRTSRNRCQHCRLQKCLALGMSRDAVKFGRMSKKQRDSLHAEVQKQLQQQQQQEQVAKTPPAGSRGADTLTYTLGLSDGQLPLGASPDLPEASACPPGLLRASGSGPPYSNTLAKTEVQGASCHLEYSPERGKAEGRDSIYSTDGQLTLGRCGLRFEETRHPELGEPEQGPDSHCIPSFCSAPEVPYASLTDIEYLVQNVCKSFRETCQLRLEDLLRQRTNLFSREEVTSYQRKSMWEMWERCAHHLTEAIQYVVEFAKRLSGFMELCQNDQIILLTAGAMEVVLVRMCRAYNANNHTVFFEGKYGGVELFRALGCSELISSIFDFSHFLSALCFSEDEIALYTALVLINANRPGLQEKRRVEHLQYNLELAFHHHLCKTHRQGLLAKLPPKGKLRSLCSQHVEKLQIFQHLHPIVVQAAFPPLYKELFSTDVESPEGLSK
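Stable Schneider cell line, Gal4 DNA-binding domain fused to ROR gamma, UAS-luciferase. Cmpd 1 hr RT → CuSO4 700 uM final → 20 hr RT → luciferase reagent 10 min → luminescence.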
A number is an active result. Unless noted, calls follow the shape of the dose curve; as a rule, active = well fitted curve in the direction sought with a large enough effect; inconclusive = small, poorly fitted or top-dose-only effect, or another doubt; inactive = no such curve, though single readings can be large; an effect the other way counts as inactive or inconclusive.

For Cc1ccccc1-c1nc(CN2CCC(C(=O)NCCCN3CCCC3)CC2)c(C)o1 the results were IL1B secr inh inactive, VP16 counter inactive, ELG1 repair inh inactive, TDP1 cell noCPT inconclusive, DT40 TDP1 CPT inconclusive and RORg inh inactive.
CCN(CC)c1nc(-c2ccc(C(C)(C)C)cc2)nc2ccccc12 was read as TDP1 cell noCPT inconclusive and DT40 TDP1 CPT 23.1µM.
Screening O=C(NCc1cccc(C(F)(F)F)c1)c1ccc2sc([C@@H]3O[C@H](CO)[C@@H](O)[C@H]3O)nc2c1 returned IL1B secr inh inactive, TDP1 cell noCPT inconclusive and DT40 TDP1 CPT inconclusive.
Screening COc1ccc(-c2cc(C(F)(F)F)nc(SCCC(=O)N3CCN4CCCC4C3)n2)cc1 (stereo not drawn) returned IL1B secr inh inactive, VP16 counter inactive, ELG1 repair inh inconclusive, TDP1 cell noCPT 26µM, DT40 TDP1 CPT inconclusive and RORg inh inactive.
`Cc1ccc(-c2nnc(SC(C)C(=O)NCc3ccco3)n2C)cc1` (stereo not drawn) gave TDP1 cell noCPT inactive and DT40 TDP1 CPT inactive.
Screening O=C(CN1C(=O)CCC1=O)Nc1ccc(Cc2ccc(NC(=O)CN3C(=O)CCC3=O)cc2)cc1 returned IL1B secr inh -68.8, VP16 counter inactive, ELG1 repair inh inactive, TDP1 cell noCPT inactive, DT40 TDP1 CPT inactive and RORg inh inactive.
For Cc1ccc(-c2cc(-c3n[nH]c(=S)o3)c3ccccc3n2)cc1 the results were IL1B secr inh inactive, VP16 counter 4.5µM, ELG1 repair inh inactive, TDP1 cell noCPT 21µM, DT40 TDP1 CPT 16µM and RORg inh 7.1µM.
COc1cccc(C(=O)Nc2ccccc2OCc2cc(=O)n3cc(C)ccc3n2)c1 was read as TDP1 cell noCPT inconclusive and DT40 TDP1 CPT inactive.
Cc1cc(C)c(-c2cc(NC(=O)CSc3nncn3C)n(-c3ccccc3)n2)cc1C was read as IL1B secr inh inactive, VP16 counter inactive, ELG1 repair inh inconclusive, TDP1 cell noCPT 20.6µM, DT40 TDP1 CPT 18.4µM and RORg inh inactive.
Screening COc1cc2nc(CN3CCN(C(C)=O)CC3)[nH]c(=O)c2cc1OC returned IL1B secr inh inactive, VP16 counter inactive, ELG1 repair inh inactive, TDP1 cell noCPT inactive, DT40 TDP1 CPT inactive and RORg inh inconclusive.
For COc1cc(C(CCN2CCCCC2)c2c(OC)cc(OC)c3c(-c4ccccc4)cc(=O)oc23)cc(OC)c1OC (stereo not drawn) the results were IL1B secr inh inconclusive, VP16 counter inconclusive, ELG1 repair inh inactive, TDP1 cell noCPT inconclusive, DT40 TDP1 CPT 18.4µM and RORg inh inconclusive.
For CCN(CC)C(=O)Cn1c(SCCOc2ccc(Cl)cc2)nc2ccccc21 the results were TDP1 cell noCPT 21µM and DT40 TDP1 CPT inconclusive.
Screening C[C@H](CO)N1C[C@H](C)[C@H](CN(C)C(=O)NC2CCCCC2)Oc2ncc(Br)cc2C1=O returned IL1B secr inh inactive, TDP1 cell noCPT inactive and DT40 TDP1 CPT inactive.
For CC(C)(C)N1C(=O)c2ccccc2NC(=O)C1C(=O)NCCc1ccccc1F (stereo not drawn) the results were IL1B secr inh inactive, TDP1 cell noCPT inconclusive and DT40 TDP1 CPT inconclusive.
`CC/C(O)=C1\C(=O)CC(c2ccccc2)CC1=NCCc1c(C)[nH]c2ccc(C)cc12` (stereo not drawn) gave IL1B secr inh inactive, VP16 counter inactive, ELG1 repair inh inconclusive, TDP1 cell noCPT 23µM, DT40 TDP1 CPT inconclusive and RORg inh inactive.
`CCn1nnc2cc(C(=O)Nc3cccc(C)c3C)ccc21` gave TDP1 cell noCPT 14.6µM and DT40 TDP1 CPT 10.3µM.
O=C(/C=C/c1ccccc1)Nc1cc(S(=O)(=O)N2CCOCC2)ccc1N1CCCC1 was read as IL1B secr inh inactive, VP16 counter inactive, ELG1 repair inh inactive, TDP1 cell noCPT inconclusive, DT40 TDP1 CPT inconclusive and RORg inh inconclusive.
